In PubChem BioAssay (EPA / NIEHS) one finds AC50 and outcome data, which are given here for 19 molecules.

Results filed as inconclusive are left out. The source made the active and inactive calls. How the source made its calls: active means hit-call score of the fitted dose curve at least 0.9, where 1 is the maximum; inconclusive means response in the unintended direction; inactive means score below 0.9.

Estrogen receptor (Homo sapiens), sequence (P03372 whole entry, looked up, the tested form may be a part): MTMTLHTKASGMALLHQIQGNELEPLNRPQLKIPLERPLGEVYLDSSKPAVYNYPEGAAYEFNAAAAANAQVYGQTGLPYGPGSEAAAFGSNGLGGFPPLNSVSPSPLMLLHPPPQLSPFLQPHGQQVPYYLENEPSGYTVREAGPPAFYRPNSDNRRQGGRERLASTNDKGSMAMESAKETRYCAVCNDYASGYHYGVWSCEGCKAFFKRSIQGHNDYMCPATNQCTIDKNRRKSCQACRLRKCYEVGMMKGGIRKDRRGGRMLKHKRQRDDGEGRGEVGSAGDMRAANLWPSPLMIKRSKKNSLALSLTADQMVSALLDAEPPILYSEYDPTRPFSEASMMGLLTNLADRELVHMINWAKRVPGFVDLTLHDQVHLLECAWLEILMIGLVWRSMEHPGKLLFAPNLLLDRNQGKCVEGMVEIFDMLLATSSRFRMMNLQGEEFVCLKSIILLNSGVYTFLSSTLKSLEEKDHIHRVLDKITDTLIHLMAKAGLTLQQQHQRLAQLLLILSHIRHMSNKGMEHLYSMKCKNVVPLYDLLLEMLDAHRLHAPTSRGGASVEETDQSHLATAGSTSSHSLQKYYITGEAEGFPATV

The assay concerns the target Estrogen receptor (Homo sapiens) (UniProt P03372). Description: ATG_ERa_TRANS: Attagene TRANS-FACTORIAL HepG2 Assay for human Estrogen Receptor alpha (ERa) (AID 2282970). Particulars: HepG2 Attagene TRANS ERa GAL4 reporter, mRNA. Here is the method: ATG_TRANS is a cell-based, multiplexed-readout assay that uses HepG2, a human liver cell line, with measurements taken at 24 hours after chemical dosing in a 24-well plate.ATG_ERa_TRANS is one of 30 assay component(s) measured or calculated from the ATG_TRANS assay. It is designed to make measurements of mRNA induction, a form of inducible reporter, as detected with fluorescence intensity signals by Reverse transcription polymerase chain reaction (RT-PCR) and Capillary electrophoresis technology.Data from the assay component ATG_ERa_TRANS was analyzed into 1 assay endpoint. This assay endpoint, ATG_ERa_TRANS, was analyzed in the positive analysis fitting direction relative to DMSO as the negative control and baseline of activity. Using a type of inducible reporter, measures of mRNA for gain-of-signal activity can be used to understand the reporter gene at the transcription factor-level as they relate to the gene ESR1. Furthermore, this assay endpoint can be referred to as a primary readout, because this assay has produced multiple assay endpoints where this one serves a reporter gene function. To generalize the intended target to other relatable targets, this assay endpoint is annotated to the nuclear receptor intended target family, where the subfamily is steroidal.
Human liver HepG2 cells are transiently transfected with multiple reporter transcription units (MRTUs) in 6-well plates using FuGene 6 reagent (Roche; 3 ml FuGene/1 mg DNA). The MRTU constructs are regulated by a cis-regulating element (promoter). […] A major difference between the CIS and TRANS system is that in CIS activities of endogenous TFs are measured, whereas the TRANS assay evaluates changes in activities of exogenous, chimeric NR-Gal4 proteins. […] At the end of 24 hour incubation, total RNA was isolated using TriZol reagent (Invitrogen). The isolated RNA is then reverse-transcribed using oligo(dT) primer and Mo-MLV reverse transcriptase (Invitrogen) with DNAse I (Ambion) treatment for 30 min. The one-tenth of the produced cDNA was amplified by PCR using Taq DNA polymerase (Invitrogen) and two reporter sequence-specific primers. The PCR products were fluorescently labeled by primer extension with 6-arboxyfluorescein (6-FAM) 5'-labeled reporter sequence-specific primer (2 min at 95 C, 20 s at 68 C and 10 min at 72 C) and these products were digested with 5U of HpaI (New England Biolabs) for 2h at 37 C. […] The raw capillary electrophoresis data was processed using Attagraph software (Attagene).
On to `CCCCCCCCn1sccc1=O`, for which the AC50 was 16.9 µM (active).
In the case of `ClC1=C(Cl)C2(Cl)C3C(Cl)C=CC3C1(Cl)C2(Cl)Cl` (centres undefined), the call was inactive.
For `O=[N+]([O-])C(Br)(CO)CO`, the result was inactive.
Same read-out and setting: as for `O=C(Nc1ccccc1)c1ccccc1I`, the entry is “inactive”.
For `CCOc1cccc(C2(N3CCN(c4ccccc4)CC3)CCC(C)CC2)c1` (centres undefined), the molecule was called inactive.
On the same count and under the same terms, under `[O-][Cl+]O` stands “inactive”.
In the case of `ClC1=C(Cl)[C@]2(Cl)[C@H]3[C@H]([C@@H]4C=C[C@H]3C4)[C@@]1(Cl)C2(Cl)Cl`, the AC50 is 11.5 µM (active).
The same measure, in the same setting: under `Nc1ccc(N=Nc2ccccc2)cc1` stands 33 µM (active).
In the case of `Brc1ccc(Oc2ccccc2)cc1`, the outcome was inactive.
On to `OCCCBr`, for which the molecule was called inactive.
Take `CCCCCOC(=O)c1ccccc1C(=O)OCCCCC`: the call was inactive.
Still for that read-out and setting: under `CCCCCCCCCCCCCN1CC(C)OC(C)C1` (centres undefined) stands “inactive”; under `CC(C)COC(=O)c1ccccc1C(=O)OCC(C)C`, “inactive”.
Still for that read-out and setting: under `CNC(=O)Oc1cccc2c1OC(C)(C)C2` stands “inactive”; under `N#CC(Br)Br`, “inactive”; under `Cc1ccc([N+](=O)[O-])cc1`, “inactive”.
On the same count and under the same terms, as for `O=C(Oc1ccc(Br)cc1)N1CCN2CCC1CC2`, the entry is “inactive”.
Consider `Clc1ccc(C(c2ccc(Cl)cc2)C(Cl)Cl)cc1`, for which the concentration at half-maximal activity (AC50) was 16.2 µM (active).
Consider `COc1cc(C=O)cc2c1[C@H](COC(N)=O)[C@]1(OC(C)=O)ON2C[C@H]2[C@@H]1N2C(C)=O`, for which the outcome was inactive.
